SENP7 block – SENP7 protease inhibitors, primary screen, biochemical, luminescence, uHTS | Sentrin-specific protease 7 (Homo sapiens), Q9BQF6 | recombinant SENP7, Z-RLRGG-aminoluciferin luminescence, 40 min | inhibition, % at 5 µM | actives 1.5% (n = 330,000);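 active = inhibition above about 50% at the single test dose, limit read from the data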
C8 TRAIL sens – viability loss with TRAIL in NB7+C8 cells, primary screen, TRAIL sensitizer project, cell-based, ATPlite luminescence. AID 624354, 2012. inhibition (viability loss, TRAIL sensitization), % at 10 µM. actives 1% (n = 360,000);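 active = compounds causing at least 50% loss of cell viability in the single-dose screen, relative to plate controls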
SENP6 block – SENP6 protease inhibitors, primary screen, biochemical, luminescence, uHTS; Sentrin-specific protease 6 (Homo sapiens), Q9GZR1; Recombinant SENP6 catalytic domain, aminoluciferin luminescence; inhibition, % at 10 µM; actives 1.8% (n = 330,000); AID 2599, 2010;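 active = inhibition above about 50% at the single tested dose, limit read from the data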
SENP8 block-1 – SENP8 protease inhibitors, primary screen, biochemical, luminescence; Sentrin-specific protease 8 (Homo sapiens), Q96LD8; purified SENP8, Z-RLRGG-aminoluciferin cleavage; inhibition, % at 10 µM; actives 1.2% (n = 330,000); AID 2540, 2010; in the data active = inhibition above about 50%
Target sequence (Q96LD8 whole entry, looked up): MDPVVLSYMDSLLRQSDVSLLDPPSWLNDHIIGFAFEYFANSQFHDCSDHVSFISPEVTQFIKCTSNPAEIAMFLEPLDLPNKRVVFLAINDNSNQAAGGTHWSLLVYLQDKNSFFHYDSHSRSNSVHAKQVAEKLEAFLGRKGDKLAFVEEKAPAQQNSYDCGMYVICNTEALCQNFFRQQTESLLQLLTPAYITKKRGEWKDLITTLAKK
SENP8 block-2 – human SENP8 protease inhibitors, primary screen, biochemical, fluorescence, Nedd8 protein substrate, uHTS. inhibition, % at 20 µM. recombinant SENP8. Sentrin-specific protease 8 (Homo sapiens), Q96LD8. actives 0.64% (n = 360,000); in the data active = inhibition mostly above about 40%, no sharp cut-off; inactive = mostly below about 27%
PPC-1+TRAIL kill – compounds killing PPC-1 cancer cells with TRAIL present, primary screen, TRAIL potentiator project, ATPLite luminescence, uHTS; AID 1443, 2008; PPC-1 cells + TRAIL, ATPLite viability luminescence; actives 0.41% (n = 220,000); cell killing (% activity), % at 4 µM or 5 µM;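 active = cell killing above 50% in the first pass at 4 µM, then a duplicate retest at 5 µM averaging 50% or more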
SENP8 conf – SENP8 protease inhibitors, retest, confirmation, biochemical, luminescence, single concentration; shares compounds with SENP7 block; Recombinant SENP8, Z-RLRGG-aminoluciferin luminescence, 60 min; inhibition, % at 12.5 µM; actives 40% (n = 6,200); AID 488912, 2010;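 active = mean inhibition across replicates above about 50%, limit read from the data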
SENP6 conf – SENP6 protease inhibitors, confirmation, biochemical, luminescence, single concentration; shares compounds with SENP7 block; recombinant SENP6, Z-RLRGG-aminoluciferin luminescence; inhibition, % at 12.5 µM; actives 58% (n = 6,200)
SENP7 conf – SENP7 protease inhibitors, retest, confirmation, biochemical, luminescence, single concentration | shares compounds with SENP7 block | recombinant SENP7, Z-RLRGG-aminoluciferin luminescence, 40 min | inhibition, % at 12.5 µM | actives 69% (n = 6,200) | AID 488917, 2010
Casp3 select – caspase-3 protease inhibitors, confirmation, selectivity assay for SENP inhibitor project, biochemical, single concentration; shares compounds with SENP7 block; actives 60% (n = 6,200); inhibition, % at 12.5 µM; purified caspase-3, Z-DEVD-aminoluciferin luminescence, 60 min;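 active = mean inhibition above about 50%, limit read from the data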
Target sequence (P42574 28-227 limits assumed): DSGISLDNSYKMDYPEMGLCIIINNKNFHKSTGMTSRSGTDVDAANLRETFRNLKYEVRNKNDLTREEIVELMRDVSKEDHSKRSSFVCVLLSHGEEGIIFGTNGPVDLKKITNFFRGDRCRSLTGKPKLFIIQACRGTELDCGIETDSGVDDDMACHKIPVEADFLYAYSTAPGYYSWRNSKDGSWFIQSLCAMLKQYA
SENP luc ctr – counter-screen for SENP inhibitors: luminescence interference. shares compounds with SENP7 block. Pre-incubated SENP8/Z-RLRGG-aminoluciferin, luciferase luminescence interference. inhibition, % at 12.5 µM. actives 39% (n = 6,200). AID 488919;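 active = mean inhibition above about 50% when retested at one dose, limit read from the data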
Numbers stand for hits; . = inactive; / = no result given; ! = a repeat was not active. In the library only some 3% were active in any assay of this set; here they are far more common.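 The calls were made as follows, unless noted: active = mean inhibition above about 50% in the one-dose retest (limit read from the data); inactive = the rest.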

SMILES	SENP7 block	C8 TRAIL sens	SENP6 block	SENP8 block-1	SENP8 block-2	PPC-1+TRAIL kill	SENP8 conf	SENP6 conf	SENP7 conf	Casp3 select	SENP luc ctr
CCSc1nnc(C)c(=O)n1COC(=O)c1ccc(S(=O)(=O)N2CCCC2)cc1	.	.	.	.	.	.	/	/	/	/	/
Cc1ccc(C(=O)Nc2ccccc2C(=O)O)cc1S(=O)(=O)Nc1ccccc1	.	.	62	.	.	/	55	52	73	.	63
CCc1ccc(OCC(=O)NC(C)C)cc1	.	.	.	.	.	.	/	/	/	/	/
Cc1nc(C)c(-c2csc(Nc3ccccn3)n2)s1	54	.	74	61	.	/	.	65	88	.	68
O=C(Nc1ccc(N2CCCCC2)cc1)c1cncc(Br)c1	52	.	.	.	.	.	.	.	62	68	.
CCOC(=O)C1=NN(c2ccccc2)C(=O)/C1=C\c1ccc(N(C)C)cc1	.	.	.	.	.	.	/	/	/	/	/
O=C(Nc1ccc2nsnc2c1)N1CCCCC1	.	.	.	.	.	.	/	/	/	/	/
COCCCn1c(SCC(=O)N2CCOCC2)nnc1-c1ccco1	.	.	.	.	.	/	/	/	/	/	/
COc1ccc(/C=N/N2C(=N)SCC2=O)cc1	.	.	.	.	.	.	/	/	/	/	/
O=C(Nc1nccs1)c1ccc2c(c1)OCO2	.	.	63.2	.	.	/	.	.	68.2	67.0	.
Cc1cc(C)c(NC(=O)c2ccc3c(c2)C(=O)N(Cc2cccnc2)C3=O)c(C)c1	.	.	.	.	.	/	/	/	/	/	/
COc1cc2c(C#N)c(N3CCCC3)nc(N)c2c(N)n1	73!	.	95	88	.	.	.	62	.	.	.
CCN(CC)CCN(C)C(=O)c1[nH]c(C(F)(F)F)nc1-c1ccccc1	/	.	/	/	.	/	/	/	/	/	/
Oc1ccc(-c2csc(Nc3ccccn3)n2)cc1	62	.	85	82	.	/	91	87	95	54	88
COc1cccc(-c2nc(-c3ccccc3)no2)c1	95.3	.	95.5	88.5	.	.	86.7	93.0	98.5	84.8	82.7
CC1(C(=O)Nc2cccc3c2CCCC3)CCN1C(=O)c1cccc(F)c1 (centres undefined)	/	.	/	/	.	/	/	/	/	/	/
CC1(Oc2cccc(F)c2)CCN(Cc2ccc(-c3ccccn3)cc2)C1 (centres undefined)	/	.	/	/	.	/	/	/	/	/	/
Cc1ccccc1-n1nc2c(c1NC(=O)C(C)(C)C)CS(=O)(=O)C2	.	.	.	.	.	/	/	/	/	/	/
CCNC(=O)C1(C)CCCN1Cc1cccc(C(F)(F)F)c1 (centres undefined)	/	.	/	/	.	/	/	/	/	/	/
Cn1cccc1C(=O)NCCc1ccccc1	57	.	67	.	.	/	.	.	80	83	59
CCN1C(=O)c2cccc3c(NC(=O)C4CCCCC4)ccc1c23	72	.	.	.	.	.	.	.	.	.	.
COc1ccc(/C(C)=N/NC(=O)c2ccccc2N)cc1	.	.	.	.	.	.	/	/	/	/	/
CN(C)N1C(N)=C(C#N)C(c2cccc([N+](=O)[O-])c2)C2=C1CC(C)(C)CC2=O (centres undefined)	.	.	.	.	.	/	/	/	/	/	/
COc1ccc2nc(NC(=O)c3ccco3)sc2c1	93	67	88	87	.	/	93	93	101	94	79
O=C(Nc1ccc2c(c1)OCCO2)c1ccc(Br)cc1	61	52	71	59	.	/	71	70	90	68	.
SMILES	SENP7 block	C8 TRAIL sens	SENP6 block	SENP8 block-1	SENP8 block-2	PPC-1+TRAIL kill	SENP8 conf	SENP6 conf	SENP7 conf	Casp3 select	SENP luc ctr
O=c1c2ccccc2oc2ccc(C#CC3(O)CCCCC3)cc12	89.3	86.8	94.4	91.9	.	/	92.2	93.9	99.4	83.4	67.8
Cc1cc2sc3ccc(C#CC4(O)CCCCC4)cc3c(=O)c2cc1C	98.9	88.1	97.2	94.0	.	/	.	.	.	72.9	.
CC1CCCCC1NC(=O)c1nn(C)c2c1CS(=O)(=O)c1ccccc1-2 (centres undefined)	.	.	.	.	.	/	/	/	/	/	/
CC(=O)Oc1ccccc1-c1nc(/C=C/c2ccccc2)no1	70	.	61	.	.	/	.	.	.	.	.
Cc1cc(C)nc(NC(=O)/C=C/c2ccc3c(c2)OCO3)c1	90.5	64.2	86.2	71.1	.	56.4	.	72.9	99.8	87.5	51.7
Cc1csc(NC(=O)c2ccc3nc[nH]c3c2)n1	78	.	82	69	.	/	.	75	95	88	74
CCC(C(=O)NCc1ccccc1)n1c(-c2cccs2)nc2ccccc21 (centres undefined)	/	.	/	/	.	/	/	/	/	/	/
CCOc1ccc(C2Nc3cccc4cccc(c34)N2)cc1OC	.	.	.	.	.	.	/	/	/	/	/
COC(=O)c1sc(NC(=O)c2cc3c(s2)CCCC3)nc1C	80	.	.	.	.	.	.	.	90	52	.
CCCc1noc(-c2ccc(-c3ccccc3)cc2)n1	68	.	.	50	.	.	.	.	55	50	.
CCCN(CC(=O)Nc1ccccc1C)C(=O)c1cccc(-n2cnnn2)c1	.	.	.	.	.	/	/	/	/	/	/
Cc1ccc(S(=O)(=O)CC(=O)Nc2ncc([N+](=O)[O-])s2)cc1	.	.	.	.	.	/	/	/	/	/	/
COCCn1c(=S)[nH]c2cc(C(=O)NC3CCCCC3C)ccc2c1=O (centres undefined)	/	.	/	/	.	/	/	/	/	/	/
COc1cccc(C(=O)Nc2nc(-c3ccncc3)cs2)c1	.	.	.	.	.	.	/	/	/	/	/
